Data from PubChem BioAssay AID687001 (Broad Institute, 2013).
Entries with a potency or affinity are not part of this list. Active and inactive are the calls of the source.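 Rule for the calls: active = signal-lowering compounds whose fitted half-maximal concentration is at or below twice the top tested dose in every run; inconclusive = runs disagree, flat 30 to 70% inhibition, or poor curve fit; inactive = the rest.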

These molecules were tested against Protein S100-A4 (Homo sapiens) (UniProt P26447) (assay: S100A4-myosin IIA binding inhibitor potency, dose response, biochemical, fluorescence polarization, cherry-picked hits (AID 687001)). Conditions: FP, S100A4/TAMRA-myosin IIA peptide binding; series mostly up to 11 µM.
Chain of Protein S100-A4 (Homo sapiens) (P26447 whole entry, looked up): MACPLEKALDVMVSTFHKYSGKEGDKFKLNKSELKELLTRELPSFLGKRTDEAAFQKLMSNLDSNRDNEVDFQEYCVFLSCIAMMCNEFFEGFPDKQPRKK

outcome, inactive:
O=C(NCCc1ccncc1)Nc1ccc(F)cc1
C[C@@H]1CCCCO[C@@H](CN(C)S(=O)(=O)c2cn(C)cn2)[C@H](C)CN([C@@H](C)CO)C(=O)c2cc(NC(=O)C3CCCCC3)ccc2O1
COc1ccc2[nH]c3c(c2c1)CCN1C(=O)N([C@@H](C)C(=O)NCc2ccccc2)C(=O)[C@]31C
CCOc1ccccc1CNC(=O)c1cc2occc2n1C
NS(=O)(=O)c1ccc(NC(=O)COC(=O)CCCN2C(=O)c3cccc4cccc(c34)C2=O)cc1
O=C(O)c1cccc(C(=O)O)c1S(=O)Cc1ccccc1 (stereo not given)
Cc1cc(C)c(NC(=O)CS(=O)CC(=O)NCCN2CCCCCC2)c(C)c1 (stereo not given)
Cc1ccc(S(=O)(=O)n2cccc2C)cc1
Cc1ccc(N(C)S(=O)(=O)c2cccc(C(=O)NCCCN3CCCC3=O)c2)cc1
Cc1noc(C)c1NC(=O)N(C)C[C@H]1Oc2c(NC(=O)CCCCCC(=O)Nc3ccccc3N)cccc2C(=O)N([C@@H](C)CO)C[C@H]1C
Cc1cc(C)nc(NC(=O)CCN2C(=O)c3ccccc3S2(=O)=O)n1
C[C@@H]1CCCCO[C@@H](CN(C)C(=O)CCC(F)(F)F)[C@@H](C)CN([C@@H](C)CO)C(=O)c2cc(NC(=O)c3ccccc3)ccc2O1
Cc1cccc2sc(NC(=O)C3CCN(C(=O)c4ccco4)CC3)nc12
C[C@H]1CN([C@@H](C)CO)C(=O)c2cccc(NC(=O)C3CC3)c2O[C@@H]1CN(C)Cc1ccc2c(c1)OCO2
O=C(CCN1CCCCC1)N[C@H]1CC[C@@H](CCNS(=O)(=O)c2ccc(Cl)cc2)O[C@H]1CO
Cc1onc(-c2ccccc2Cl)c1C(=O)N1CCCC1
CCCCn1c(N)c(N(CC)C(=O)CSCc2ccc(C)cc2)c(=O)[nH]c1=O
CCOc1ccc(NC(=O)CN(C)C(=O)c2cccc3ccccc23)cc1OCC
C[C@@H]1CN([C@@H](C)CO)S(=O)(=O)c2ccc(Br)cc2O[C@@H]1CN(C)Cc1ccncc1
CC(=O)N(C)C[C@@H]1Oc2cc(C#CCC(C)C)ccc2S(=O)(=O)N([C@H](C)CO)C[C@@H]1C
CCCCCC(=O)Nc1cc(S(=O)(=O)N2CCOCC2)ccc1N1CCCCC1
O=C(NC1CCCC1)N1CCCCN2[C@@H](CO)[C@@H](c3ccc(-c4cccnc4)cc3)[C@@H]2C1
CC(OC(=O)/C=C/c1cccs1)C(=O)NC1CCCCC1C (stereo not given)
N/C(=N\OC(=O)CCn1cccc(C(F)(F)F)c1=O)c1ccc(OC(F)(F)F)cc1
C#CCNCCS(=O)(=O)N(Cc1ccc(Br)cc1)[C@@H](CC(C)C)C(=O)O
